Screening results (PubChem BioAssay)
VACV Venus inh: vaccinia inhibition (Venus reporter). Potency, µM (doses to about 36.5 µM), without a hit: top-dose activity change, negative = inhibition, usual class: inhibitors. hit rate 0.46% among 330,000. Vaccinia virus Venus reporter expression, fluorescence. AID 720580; calls by dose curve; tested in A549 cells; also: potency is read from the fitted curve at half-maximal effect; nearly all actives have a fitted effect of over 30% in size
HCMV antiviral: inhibitors of human cytomegalovirus. HFF cells, HCMV-luciferase reporter, 72 h; hits give low values. activity change, negative = inhibition, % at 57.5 µM. hit rate 4.5% among 410,000. AID 1259415; in the data active = activity change below about -60%; inconclusive = no clear call, values can overlap the other calls; inactive = above about -39%
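Inhibition of viral replication was scored as loss of reporter luminescence in HFFs infected with HCMV-luciferase (MOI 1 PFU/cell) for 72 h; compounds tested at 2 doses, normalized to buffer and Salinomycin controls.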
HCV inhibitor: blocks hepatitis C virus. Huh7.5.1 HCVcc-Cre infection, luciferase reporter, 44 h. Potency, µM (top dose mostly 41.8 µM), for the others: at the highest dose activity change, negative = inhibition, hits mostly inhibitors. hit rate 3.4% among 340,000. AID 651820; active = well fitted inhibition curve with a large enough effect; inconclusive = small, poorly fitted or top-dose-only effect, or another doubt; inactive = no such curve, though single readings can be large or run the other way; also: potency is read from the fitted curve at half-maximal effect
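Cells seeded at 1,000/well and cultured 4 h, then compounds added followed by HCVcc-Cre virus (~0.5 moi). After 44 h further culture, luciferase substrate was added, plates held 15 min at room temperature, and luminescence read for 15 sec.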
FMDV inh: antivirals against foot and mouth disease virus; hit rate 1.2% among 410,000; FMDV antiviral cell-based qHTS; Potency, µM (highest dose often 57.9 µM), without a hit: at the highest dose activity change, negative = inhibition, actives largely listed as inhibitors; AID 1159524; calls by dose curve; tested in HEK293T cells; also: read-out not given here; potency is read from the fitted curve at half-maximal effect; nearly all actives have a fitted effect of over 45% in size
Vaccinia mCherry: inhibitors of vaccinia virus infection (mCherry reporter signal). Vaccinia virus mCherry reporter infection, fluorescence. Potency, µM (highest dose often 36.5 µM), for the others: top-dose activity change, negative = inhibition, most hits filed as inhibitors. hit rate 0.63% among 310,000. AID 720579; calls by dose curve; tested in A549 cells; also: potency is read from the fitted curve at half-maximal effect; nearly all actives have a fitted effect of over 35% in size
Numbers without * were called inactive; i = inactive; ? = inconclusive; nt = not tested or not shown. Compounds with a hit are over-represented: about 7.3% of the library has one in this group of screens. % is scaled to controls: 0 for no effect and ±100 for the full control effect.

SMILES | VACV Venus inh | HCMV antiviral | HCV inhibitor | FMDV inh | Vaccinia mCherry
CCNC(=O)C1(C)CCCN(C(=O)c2ccc(C(F)(F)F)nc2C)C1 (centres undefined) | -9.8% | 51.2 | nt | -8.6% | 5.2%
S=C(NCc1ccco1)Nc1cc(Cl)c(Cl)cc1Cl | -25.1% | ? | 25.1µM* | 0.0% | -26.5%
O=C(CCN1C(=O)/C(=C\c2ccccc2)SC1=S)N1CCCCC1 | -6.7% | -67.5* | 5.8% | 9.7% | ?
CC1CCN(C(=O)c2[nH]cnc2C(=O)N2CCN(c3ccccc3)CC2)CC1 | -18.2% | -24.0 | 20.5% | -13.8% | i
Cc1cc(OCCN2CCOCC2)ccc1Cl | nt | 14.8 | 6.5% | 0.0% | nt
COc1ccc(-c2sc3ccc(OC)cc3c2-c2ccc(O)cc2)cc1 | ? | ? | 8.91µM* | ? | ?
CCc1ccc(NCc2cc3ccc(OC)cc3n(CC(=O)Nc3ccc(C)c(Cl)c3)c2=O)cc1 | 21.8% | 23.9 | nt | -3.8% | 6.9%
COc1ccccc1C=NNC(=O)NN=Cc1ccccc1OC | -4.6% | -38.5 | ? | 14.0% | ?
Cc1c(Cl)cccc1NC(=O)CCn1c(=O)c2cccn2c2ccccc21 | -1.5% | ? | nt | 0.0% | 1.3%
CCOC(=O)c1c(C)[nH]c(C(=O)CSc2nnc(-c3ccncc3)n2CC)c1C | -29.0% | -30.0 | ? | nt | ?
CN(Cc1ccccc1)[C@@H]1CC[C@@]23CCCN2C(=O)CCC[C@H]3[C@H]1Cc1ccccc1 | nt | 30.1 | nt | nt | nt
O=C(CCN1C(=O)c2ccccc2S1(=O)=O)NCc1ccccc1Cl | -9.7% | -10.8 | 34.4% | 17.4% | -12.5%
COc1ccc(CCNC(=O)c2cc3c(=O)n4cccc(C)c4nc3n(CCCN3CCOCC3)c2=N)cc1 | nt | -95.4* | ? | 0.0% | nt
CC(C)=CCc1c2c(c3occ(-c4ccc(O)c(O)c4)c(=O)c3c1O)C=CC(C)(C)O2 | 11.2µM* | -28.9 | ? | ? | 10µM*
CC(NS(=O)(=O)c1ccc2c(c1)CCN2C(=O)CCCC(=O)O)c1ccccc1 (centres undefined) | -4.7% | 9.7 | nt | 8.7% | -1.9%
C[C@]12c3[nH]c4cc(-c5ccco5)ccc4c3CCN1C(=O)[C@@H](CC(=O)NCC13CC4CC(CC(C4)C1)C3)C[C@@H]2C(=O)N1CCCCC1 | ? | -35.5 | 6.5% | -1.4% | 11.2µM*
C#CC[N+](C)(C)CCCCCCCCCC | 14.1µM* | -98.1* | ? | 0.0% | 15.8µM*
CCOC(=O)[C@]12CCCC=C1N(Cc1ccco1)C(=O)[C@H](CC(=O)N1CCCCC1)C2 | 2.1% | -9.2 | nt | -13.2% | 12.6%
Cc1cccc(CSc2cccc3cccnc23)c1 | ? | -108.2* | 18.6% | -18.0% | ?
Cc1ccc(C(=O)N2C(=S)C(c3ccc(F)cc3)=NC23CCN(C)CC3)cc1 | -19.0% | -84.6* | ? | -35.0% | -29.4%
COc1ccc(NC(=O)c2ccco2)cc1S(=O)(=O)N1CCCCC1 | -14.8% | -24.0 | -28.2% | 10.6% | -4.2%
CCCCCCCCCCCCC/C=C\[C@@H](O)[C@@H](N)CO | nt | nt | nt | -3.8% | nt
O=S(=O)(c1ccccc1)N1CCC2(CCCN(Cc3ccncc3)C2)CC1 | nt | nt | nt | -0.6% | nt
CCN(c1ccccc1)S(=O)(=O)c1cccc(C(=O)NCC(c2ccco2)N2CCCC2)c1 (centres undefined) | -25.9% | -32.7 | 10µM* | -17.6% | -8.3%
CCCCOc1ccc(C2c3c(oc4ccc(C)cc4c3=O)C(=O)N2CCCN(C)C)cc1OCC (centres undefined) | -1.8% | -20.6 | nt | -19.8% | -5.4%
SMILES | VACV Venus inh | HCMV antiviral | HCV inhibitor | FMDV inh | Vaccinia mCherry
Cc1c(OCc2ccccc2)c(=O)ccn1Cc1ccc(F)cc1 | -5.5% | -24.7 | 1.78µM* | ? | -5.3%
COc1cc(OC)cc(-n2c(=O)c3ccccc3n(CC(=O)NCCc3ccc(OC)c(OC)c3)c2=O)c1 | -0.7% | -0.2 | nt | -21.3% | -9.1%
COc1ccc(/C=C/c2c([N+](=O)[O-])c(=O)n(C)c(=O)n2C)c(OC)c1OC | -21.6% | -64.7* | -8.6% | ? | ?
C[C@]12c3[nH]c4ccc(Cl)cc4c3CCN1C(=O)[C@@H](CC(=O)NCCN1CCOCC1)C[C@@H]2C(=O)N1CCOCC1 | -16.5% | 7.9 | 2.3% | -18.1% | i
COc1ccc(OCc2cccc(C(=O)NN)c2)cc1 | -4.5% | 104.9 | 9.7% | 8.91µM* | i
CCOC(=O)c1c(SCC(=O)Nc2nccs2)nc(C)c(C)c1C | -19.6% | -26.3 | 3.9% | 23.6% | -6.5%
O=C(O)c1ccc(N/N=C/c2cc3c(cc2[N+](=O)[O-])OCO3)cc1 | -14.2% | ? | 19.5% | -17.5% | -20.6%
O=C(Nc1ccccc1)N1CC[C@@]2(CCCN(C(=O)c3csnn3)C2)C1 | nt | nt | nt | -7.6% | nt
Cn1c(=O)cc(OCCCC(=O)Nc2cccc(Cl)c2)c2ccccc21 | 1.6% | 36.6 | nt | -11.5% | i
CN(C)CCNc1oc(COc2ccc(-c3ccccc3)cc2)nc1C#N | -25.4% | -20.9 | 10µM* | -26.3% | -18.4%
COC(=O)C(C(=O)OC)C1C=CCN(C(C)=O)C1 (centres undefined) | -6.8% | 4.1 | 11.6% | -24.3% | i
CCC(Oc1ccccc1)C(=O)Nc1nnc(S(=O)(=O)N2CCCCC2)s1 (centres undefined) | nt | -19.4 | 17.1% | -29.8% | nt
O=C(Nc1ccc(Nc2ccccc2)cc1)c1cc([N+](=O)[O-])ccc1Cl | nt | 42.6 | 11.2µM* | ? | nt
NC(=O)[C@H]1CC2(CC(c3cccc(NC(=O)CC(c4ccccc4)c4ccccc4)c3)=NO2)CN1C(=O)CC(c1ccccc1)c1ccccc1 (some centres undefined) | -25.9% | -33.2 | -20.5% | -14.3% | -4.7%
O=S(=O)(Oc1ccccc1)c1ccc(Cl)c(Cl)c1 | 4.2% | -5.3 | 7.8% | 3.6% | ?
COc1cc(-c2nnc3sc(C4CCCCC4)nn23)cc(OC)c1OC | 5.62µM* | nt | ? | ? | ?
O=C(CCCN1C(=O)/C(=C\c2cccc(Br)c2)SC1=S)Nc1cccnc1 | ? | -99.4* | ? | -24.8% | ?
c1cncc(-c2nc3cc4ccccc4cc3[nH]2)c1 | -14.2% | 171.3 | ? | nt | -1.7%
COc1ccccc1C1CCN(C(=O)c2cnn(-c3ccccc3)c2C)CC1 | nt | -0.5 | ? | 39.8µM* | nt
O=C(Nc1nccs1)c1cc([N+](=O)[O-])ccc1Cl | nt | -102.7* | -16.0% | -19.3% | nt
CN1CCCN(C(=O)[C@@H]2C[C@@H](Sc3nc4ccccc4[nH]3)CN2Cc2ccc(OC(F)(F)F)cc2)CC1 | -8.8% | nt | nt | -13.5% | -24.4%
